Screening data: PubChem, The Scripps Research Institute Molecular Screening Center
Hits are enriched below; roughly 4.1% of the tested compounds scored in any of these assays.
hcDAF12 agonist = activators of H. contortus DAF-12 nuclear receptor; 370,000 compounds, 1.4% hits; HEK293 hcDAF-12 lit1-tk-luc reporter, luminescence; 0% DMSO, 100% Δ7-dafachronic acid; activation, % at 6.8 µM;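 active means activation above the mean of all tested compounds plus 3 SD, cut at about 5.5% in these data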;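 further: 100% = response to 3 µM Δ7-dafachronic acid high control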
DAX1 inh-1 = DAX1 (NR0B1) inhibition, primary screen | HEK293T StAR-luciferase reporter, SF-1/DAX-1 repression relief | inhibition, % at 6.8 µM | 370,000 compounds, 1.1% hits;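 active means inhibition above the mean over all tested compounds plus 3 SD, cut at about 3.6% in these data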;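 further: 0% = DAX-1 cells with DMSO and 100% = cells lacking DAX-1 with DMSO; higher inhibition means more luminescence from relief of DAX-1 repression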
ssDAF12 agonist = S. stercoralis DAF-12 activation, primary screen; HEK293 ssDAF-12/GRIP1 lit1-tk-luc reporter, luminescence; % of 3 µM dafachronic acid response; activation, % at 6.8 µM; 370,000 compounds, 1% hits; AID 652126;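 active means activation above the mean over all tested compounds plus 3 SD, cut at about 0.9% in these data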;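 further: 0% = DMSO-only wells and 100% = 3 µM delta7-dafachronic acid wells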
DAX1 inh-2 = inhibits human nuclear receptor DAX1 | inhibition, % at 6.75 µM | HEK293 Gal4-DAX1 luciferase reporter, luminescence | P51843 | AID 504766 | 340,000 compounds, 0.99% hits;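 active means inhibition above the mean over all tested compounds plus 3 SD, cut at about 4.2% in these data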;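 further: 0% = DAX1-transfected cells with DMSO and 100% = empty-vector control cells with DMSO; inhibition shows as a rise in luminescence from relieved DAX1 repression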
hgDAF12 agonist = agonists of H. glycines DAF-12 nuclear receptor. HEK293 GAL4-hgDAF12 UAS-luciferase reporter, agonist luminescence; normalized to butyrate control. activation, % at 6.8 µM. 370,000 compounds, 1.8% hits. AID 687014;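 active means activation above a cutoff set at the mean of all screened compounds plus 3 SD, cut at about 10% in these data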;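 further: 0% = DMSO wells and 100% = sodium butyrate wells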
DAX1 conf = confirmation of human DAX1 (NR0B1) inhibitors; HEK293T StAR-promoter luciferase reporter, SF-1/DAX-1 repression; 2,400 compounds, 87% hits; inhibition, % at 6.8 µM; shares compounds with DAX1 inh-1; AID 652134;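 active means inhibition above the average of every tested compound plus 3 SD, cut at about 3.8% in these data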;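 further: 0% = DAX-1 cells with DMSO and 100% = no DAX-1 control cells with DMSO; active compounds raise luminescence by relieving repression of the StAR reporter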
Target sequence (P51843 whole entry, looked up): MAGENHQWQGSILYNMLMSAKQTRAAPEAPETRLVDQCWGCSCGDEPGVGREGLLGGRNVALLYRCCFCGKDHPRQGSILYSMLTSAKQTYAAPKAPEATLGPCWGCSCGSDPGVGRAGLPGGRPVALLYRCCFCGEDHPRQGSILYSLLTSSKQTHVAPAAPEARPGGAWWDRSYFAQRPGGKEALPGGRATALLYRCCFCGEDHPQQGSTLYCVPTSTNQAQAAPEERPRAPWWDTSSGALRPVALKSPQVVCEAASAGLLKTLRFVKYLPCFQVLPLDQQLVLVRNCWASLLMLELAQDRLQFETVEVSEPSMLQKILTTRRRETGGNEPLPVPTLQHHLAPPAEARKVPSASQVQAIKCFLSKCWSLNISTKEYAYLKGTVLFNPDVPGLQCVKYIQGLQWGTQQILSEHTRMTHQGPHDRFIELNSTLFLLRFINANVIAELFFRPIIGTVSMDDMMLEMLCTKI
SF1 AF2mut Luc = nonselective inhibitor or artifact in SF-1 mutant DAX1 counter-screen. shares compounds with DAX1 inh-1. HEK293 StAR-luciferase, SF-1 AF2 mutant, luminescence. inhibition, % at 6.8 µM. 2,400 compounds, 78% hits. AID 652136;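 active means inhibition above the mean of all tested compounds plus 3 SD, cut at about 3% in these data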;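 further: 0% = DAX-1 transfected cells with DMSO and 100% = cells without DAX-1 with DMSO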
The depositor's hits bear a star; nt = no result given.

SMILES	hcDAF12 agonist	DAX1 inh-1	ssDAF12 agonist	DAX1 inh-2	hgDAF12 agonist	DAX1 conf	SF1 AF2mut Luc
COc1ccc(O)c(C(=O)CC(=O)c2cccnc2)c1	2	6.5*	0	4	10	7.3*	6.9*
CCCC(=O)NC(=S)Nc1cccc(NC(=O)c2ccccc2)c1	-2	0	-1	-1	0	nt	nt
COc1cccc(C(=O)NCC(=O)N2CCN(c3ccc(C(F)(F)F)cn3)CC2)c1	-1	-3	-1	0	-4	nt	nt
COC(=O)c1cc(-c2ccccc2)c(=O)n2c1CCC2	-1	0	-1	nt	1	nt	nt
Oc1c(C2=NCCNC(C(F)(F)F)=C2)ccc2ccccc12	3	4.7*	1	2	19*	6.5*	4.6*
O=C(NCc1ccco1)C1CCCN(S(=O)(=O)c2ccccc2[N+](=O)[O-])C1 (stereo not drawn)	-2	0	0	nt	-2	nt	nt
COc1ccc(Cc2nc3ccc(C(=O)N4CCOCC4)cc3o2)cc1	4	5.4*	0	2	10	7.4*	3.8*
CCCCCNC(=O)C(C1CC1)n1c(=O)c(-c2ccco2)nc2ccccc21 (stereo not drawn)	-1	2	-1	nt	3	nt	nt
Cc1c(C(=O)Nc2ccccc2)cnn1-c1ccccc1	5	1	0	2	10	nt	nt
CCCCCCC[C@@H](C/C=C/CCC(=O)N(C)C/C(=C/Cl)C/C(=C\C(=O)N1CC(OC)=CC1=O)OC)OC	0	19*	0	3	-12	6.2*	-5
CC(C)C(OC(=O)C1=Cc2ccccc2OC1)C(=O)NCC1CCCO1 (stereo not drawn)	4	5.0*	0	1	15*	2	5.2*
COc1ccc(-c2sc3ccccc3c2-c2ccc(OC)cc2F)cc1	2	5.3*	-1	nt	3	1	2
CCOC(=O)[C@]12CCC=C1N(Cc1ccco1)C(=O)[C@H](CC(=O)NCCc1ccccc1OC)C2	-1	0	-1	nt	2	nt	nt
O=c1[nH]c(N/N=C/c2ccc(O)cc2)nc2ccccc12	1	2	1	2	9	nt	nt
COc1cccc(C=Cc2nccc3ccccc23)c1OC	4	6.1*	-1	0	11*	3.8*	2
CSc1nnc(NC(=O)c2ccc3c(c2)OCO3)s1	6.0*	13*	0	-1	11*	3	-1
O=C(CSc1ccccn1)Nc1ccc2c(c1)CCC2	0	5.0*	0	3	6	7.2*	5.5*
Cn1c2ccccc2c(=O)c2cc(NCCCN3CCOCC3)ccc21	4	5.1*	0	4	11*	15*	10*
Cc1occc1C(=O)N/N=C/c1ccc[nH]1	3	5.2*	0	2	11*	3	1
Cc1ccc(F)cc1NC(=O)COC(=O)c1ccc2ncsc2c1	1	4.7*	0	0	3	4	0
Cc1c(C(=O)N2CCCC2)c(S(=O)(=O)Nc2ccccc2)c(C)n1C	1	0	-1	2	-1	nt	nt
COc1ccc(/C=C/c2cc(C(=O)O)c3ccccc3n2)cc1	6.0*	4.5*	1.0*	0	13*	9.8*	3.2*
O=C(Nc1ccc(OC(F)F)cc1)c1ncc(Cl)c(Cl)c1Cl	2	0	-2	0	5	nt	nt
COc1ccc(NC(=O)N2CCCc3ccccc32)cc1	4	1	-1	1	6	nt	nt
O=C(O)c1ccccc1NN=Cc1ccccc1	3	5.6*	0	4.5*	10	9.3*	5.9*
CN1CCN(c2ccc(NC(=O)c3ccc4ccccc4c3)cc2)CC1	3	8.2*	0	0	9	10*	0
CC(=O)c1cc(F)ccc1OCC(=O)Nc1ccc2c(c1)OCO2	4	11*	1.0*	1	11*	12*	6.3*
